Screens from PubChem.
Only some compounds are listed: those with a hit (about 4% of all), similar ones and a draw of the others.
EWS-Fli block: EWS/Fli transcriptional activity inhibition | 350,000 tested, 0.67% active | A673 NR0B1-luciferase reporter, viability-normalised | inhibition, % at 12.6 µM;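 active = mean inhibition of at least 50% after viability correction, with every replicate also passing that limit; inconclusive = mean reaches 50% but only one of two replicates passes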;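 also: firefly luciferase signal divided by Alamar Blue viability fluorescence both relative to DMSO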
PAX8 reporter: PAX8 transcriptional activity inhibition | inhibition, % at 12.6 µM | 360,000 tested, 1.2% active | RMG-I TPO-luciferase reporter, SteadyGlo, 24 h | AID 652154;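 active = mean replicate inhibition at least 60% with every replicate also reaching 60%; inconclusive = only one of the two criteria is met; inactive = mean below 60% and not all replicates reaching 60%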;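 also: luciferase light reporting Pax8 driven TPO promoter activity; plate controls were median of neutral control wells for no effect and mitoxantrone controls for full effect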
MITF TRPM1 inh: inhibitors of MITF-driven TRPM1 promoter in melanoma cells; SK-MEL-5 TRPM1 promoter luciferase, 24 h; inhibition, % at 12.5 µM; 330,000 tested, 0.83% active; AID 488899;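 active = mean inhibition across replicates of 60% or more, whatever share of single replicates reaches that level; inconclusive = some that reach 60%, reason not given; inactive = mean inhibition across replicates below 60%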
MITF TRPM1 HTS: activators of MITF-driven TRPM1 promoter activity in SK-MEL-5 cells; SK-MEL-5 TRPM1-promoter luciferase, 24 h; % of positive control, neutral wells = 0; activation, % at 12.5 µM; 300,000 tested, 0.75% active;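 active = mean activation of at least 80% with every replicate also reaching 80%; inconclusive = mean reaches 80% but some replicate falls short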;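 also: 0% = neutral control wells and 100% = parthenolide positive control wells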
Wnt bcat act: activators of Wnt/beta-catenin signaling. Wnt/beta-catenin reporter cell assay, activator, plate reader. activation, % at 9.35 µM. 300,000 tested, 1.2% active. AID 743398; in the data active = activation above about 30%, passing the limit was not always enough; inconclusive = no clear call, values can overlap the other calls;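 also: 0% = neutral control wells and 100% = positive control wells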
esBAF inh: inhibitors of esBAF chromatin remodeling in mouse ES cells; reporter increase, % at 12.5 µM; 350,000 tested, 2% active; AID 602393; Bmi1-luciferase knock-in reporter, 24 h; 100% = twice the neutral-well signal; in the data active = activation above about 40%; inconclusive = no clear call, values can overlap the other calls;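 also: 0% = median of the plate's neutral control wells and 100% = double that signal; a rise in the Bmi1 reporter signal indicates esBAF inhibition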
An asterisk follows results filed as active; ? = inconclusive; nt = no result shown.

SMILES	EWS-Fli block	PAX8 reporter	MITF TRPM1 inh	MITF TRPM1 HTS	Wnt bcat act	esBAF inh
CC(NC(=O)c1ccc2nc(Cc3cccc(Cl)c3)oc2c1)c1ccncn1 (stereo not drawn)	1.1	4.3	nt	nt	-0.6	nt
O=C(Nc1cnn(C23CC4CC(CC(C4)C2)C3)c1)c1cnn2c(C(F)(F)F)cc(-c3ccco3)nc12	7.5	nt	75.4*	-76.6	-2.7	-5.5
COc1ccc(S(=O)(=O)Nc2ccc3c(c2)C(=O)N([C@@H](C)CO)C[C@@H](C)[C@@H](CN(C)C(=O)C2CCCCC2)OCCCC[C@H](C)O3)cc1	3.1	-6.2	nt	nt	nt	4.8
CCc1ccc(OCC(=O)O/N=C(\N)c2ccccn2)cc1	-68.2	-141.2	nt	nt	48.4*	nt
Cc1ccc(-c2ccc(CCC(=O)O)n2-c2cccc(O)c2)cc1	nt	nt	-3.5	2.0	nt	63.5*
Cc1ccc(-c2cc3nc(NCCc4ccncc4)n(C)c(=O)c3s2)cc1	-67.3	-18.6	nt	nt	42.4*	16.0
O=C(O)c1cc(N/N=C/C=C/c2ccccc2[N+](=O)[O-])ccc1Cl	-142.6	-93.6	-53.4	55.6	60.4*	35.2
CO[C@H]1CN(C)C(=O)c2cc(NC(=O)c3nc4ccccc4s3)ccc2OC[C@H](C)N(Cc2cccnc2)C[C@H]1C	35.9	88.5*	nt	nt	nt	10.7
C[C@H](CO)N1C[C@H](C)[C@H](CN(C)S(=O)(=O)c2cn(C)cn2)Oc2ncc(C3=CCCC3)cc2C1=O	0.6	-11.4	nt	nt	nt	-4.3
O=C(C[C@@H]1CC[C@@H](NS(=O)(=O)c2ccc(F)cc2)[C@H](CO)O1)NC1CCCCC1	1.0	1.5	nt	nt	nt	1.0
Cc1cccc(NC(=O)CCCc2ccccc2)c1	-71.2	-139.3	-73.5	nt	17.4	63.3*
CCOC(=O)C1=CN(Cc2cccc(F)c2)S(=O)(=O)N(CC)C1c1ccccc1 (stereo not drawn)	-11.5	86.0*	6.9	-8.7	-1.1	2.3
C#CCCc1cscc1/C=[N+](\[O-])c1ccc(C(=O)OCC)cc1	-20.2	-152.6	-32.4	34.0	0.6	61.7*
COc1cc(SC)ccc1C(=O)Nc1ncc(Cl)cc1Cl	-33.2	-116.3	-13.1	15.7	69.9*	nt
O=C(N[C@H]1CC[C@@H](CCn2cc(C3(O)CCCC3)nn2)O[C@H]1CO)C1CC1	2.8	8.0	nt	nt	nt	-3.1
CCOC(=O)c1cc(C(=O)Nc2ccc(C)c(F)c2)nn1C	nt	nt	-84.9	?	nt	42.5*
CCOC(=O)Nc1sc2c(c1C#N)CCCC2	nt	nt	-79.1	90.8*	nt	-7.6
COc1cc(SC)ccc1C(=O)Nc1ccccn1	14.2	-55.9	-9.3	15.4	0.7	nt
COc1ccccc1C(=O)COC(=O)c1cc(=O)[nH]c2ccccc12	2.1	17.7	-7.6	10.7	3.3	nt
CN(C)c1ccc(-n2cccc2/C=C/[N+](=O)[O-])cc1	19.7	71.5*	66.2*	-65.8	2.2	-3.5
O=C(NCC1CCCO1)C(=O)NCC(c1ccco1)N1CCN(c2ccccc2)CC1 (stereo not drawn)	-7.9	151.4*	-4.4	10.2	0.1	-7.0
CC(=O)Nc1ccc(NC(=O)c2cccc(S(=O)(=O)N3CCCCCC3)c2)cc1	-5.8	nt	-17.8	19.0	-9.4	3.7
Cc1ccc(N/C=C/C(=O)c2cccs2)cc1C	40.1	-2.2	-0.8	2.8	4.4	nt
CNc1cc([N+](=O)[O-])ccc1N/C=C/C(=O)c1cccs1	nt	nt	-4.2	8.0	nt	13.6
C[C@H](CO)N1C[C@H](C)[C@H](CN(C)Cc2ccc(Cl)c(Cl)c2)OCCCC[C@H](C)Oc2ccc(NC(=O)Nc3ccc(C(F)(F)F)cc3)cc2C1=O	3.8	88.4*	nt	nt	nt	-0.4
SMILES	EWS-Fli block	PAX8 reporter	MITF TRPM1 inh	MITF TRPM1 HTS	Wnt bcat act	esBAF inh
COCC(=O)N1C[C@H](C)[C@H](OC)CN(C)C(=O)c2ccc(NC(=O)Nc3ccccc3)cc2OC[C@@H]1C	-5.5	-3.5	nt	nt	nt	5.5
Cc1ccc(-n2nc(C(=O)c3ccccc3)n3c(=O)cc(-c4ccccc4)nc23)cc1	nt	nt	-3.7	4.0	nt	84.0*
O=C(C[C@@H]1C[C@@H]2c3cc(NS(=O)(=O)c4ccc(F)cc4)ccc3O[C@@H]2[C@@H](CO)O1)NCc1ccc(-c2ccccc2)cc1	18.2	87.4*	nt	nt	nt	-11.1
C[C@H](CO)N1C[C@H](C)[C@@H](CN(C)S(=O)(=O)c2ccc(F)cc2)Oc2ccc(NC(=O)Nc3ccccc3)cc2CC1=O	8.6	58.0	nt	nt	nt	23.0
COc1ccc(NC(=O)c2cc(C3CCCCN3S(=O)(=O)Cc3ccccc3)on2)cn1 (stereo not drawn)	-86.1	-118.0	nt	nt	-2.0	50.6*
O=C(NCC[C@H]1CC[C@H](NS(=O)(=O)c2ccccc2)[C@@H](CO)O1)c1ccc2c(c1)OCO2	4.0	-18.0	nt	nt	nt	1.4
CCOC(=O)N1CCN(C(=O)c2ccc3c(c2)sc2nc(-c4ccccc4)cn23)CC1	nt	nt	-41.3	44.3	nt	78.6*
O/N=C/c1ccc(OCc2ccccc2)c(Br)c1	nt	-123.0	-67.2	73.1	41.7*	nt
O=C(NCCC1CCCCN1S(=O)(=O)c1ccccc1)C(=O)NCc1cccnc1 (stereo not drawn)	3.5	27.1	-0.1	0.9	-4.5	5.7
Cc1cc(C(=O)Nc2nc3ccc(Cl)cc3s2)nn1C	-58.9	-153.1	nt	nt	60.2*	nt
Cc1ccc(-n2nnnc2CNC(=O)c2ccc([N+](=O)[O-])o2)cc1C	25.6	84.3*	62.2*	-62.5	3.9	9.2
CN(C)c1cccc(NC(=O)c2cccc3c(-c4ccc(F)c(F)c4)coc23)c1	-53.9	-184.2	nt	nt	1.9	41.4*
COc1ccccc1-c1cn(CC[C@H]2CC[C@@H](NC(=O)c3ccccc3F)[C@@H](CO)O2)nn1	9.4	22.6	nt	nt	nt	7.6
CNC(=O)C[C@H]1CC[C@@H]2[C@H](COc3ccc(NC(=O)NCc4ccccc4)cc3C(=O)N2C)O1	-6.0	41.7	nt	nt	nt	0.6
O=C(NCc1nnnn1-c1ccc(F)cc1)c1ccc([N+](=O)[O-])o1	7.7	70.3*	34.2	-32.7	4.1	2.9
C[C@@H]1CN([C@H](C)CO)C(=O)c2cc(NC(=O)CCC(F)(F)F)ccc2O[C@@H](C)CCCCO[C@@H]1CN(C)CC1CCCCC1	3.4	13.0	nt	nt	nt	-0.7
Cc1cc(Cl)c2oc(C(=O)N(CCO)Cc3ccccc3)c(C)c2c1	-68.7	-53.2	-26.1	19.4	6.7	-2.8
CO[C@@H]1CN(C)C(=O)c2ccc(NS(C)(=O)=O)cc2OC[C@H](C)N(Cc2cccnc2)C[C@@H]1C	0.4	nt	nt	nt	nt	-0.4
COc1ccccc1OCc1csc(NC(=O)c2ccco2)n1	nt	nt	-64.1	66.8	nt	76.7*
C[C@H]1CN([C@@H](C)CO)C(=O)c2cc(C#Cc3cccnc3)cnc2O[C@H]1CN(C)Cc1ccccc1	-0.9	nt	nt	nt	nt	nt
CC(=O)c1sc(NC(=O)c2ccc(Cl)cc2)nc1C	-82.3	-59.1	-89.4	88.5*	-1.6	50.8*
C[C@H](CO)N1C[C@H](C)[C@H](CN(C)C(=O)Nc2ccccc2)Oc2c(NC(=O)Nc3ccc(F)cc3)cccc2C1=O	-2.7	nt	nt	nt	nt	4.6
CCNC(=O)Nc1ccc2c(c1)C(=O)N(C)[C@H]1CC[C@@H](CC(=O)NCc3ccc(F)cc3)O[C@H]1CO2	4.1	8.9	nt	nt	nt	0.6
